D3 ag: agonists of human D3 dopamine receptor | D3R DiscoveRx beta-arrestin cells, luminescence, 90 min | max activation, % | AID 652048 | hit rate 0.58% among 410,000 | P35462; in the data active = max activation above about 30%
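Cells at 1500/well, incubated overnight, then treated with pinned compounds (dopamine as control) for 90 min at 37 degrees C. DiscoveRx reagent added for 30 - 60 minutes at room temperature; luminescence read.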
PI4K2A block: PI4K2A (human) kinase inhibition; purified PI4K2A, ADP-Glo luminescence, 1 h; hits give low values; hit rate 0.13% among 420,000; activity change, negative = inhibition, % at 76.9 µM; Q9BTU6; in the data active = activity change below about -50%; inconclusive = mostly about -30% to -49%
Target sequence (Q9BTU6 whole entry, looked up): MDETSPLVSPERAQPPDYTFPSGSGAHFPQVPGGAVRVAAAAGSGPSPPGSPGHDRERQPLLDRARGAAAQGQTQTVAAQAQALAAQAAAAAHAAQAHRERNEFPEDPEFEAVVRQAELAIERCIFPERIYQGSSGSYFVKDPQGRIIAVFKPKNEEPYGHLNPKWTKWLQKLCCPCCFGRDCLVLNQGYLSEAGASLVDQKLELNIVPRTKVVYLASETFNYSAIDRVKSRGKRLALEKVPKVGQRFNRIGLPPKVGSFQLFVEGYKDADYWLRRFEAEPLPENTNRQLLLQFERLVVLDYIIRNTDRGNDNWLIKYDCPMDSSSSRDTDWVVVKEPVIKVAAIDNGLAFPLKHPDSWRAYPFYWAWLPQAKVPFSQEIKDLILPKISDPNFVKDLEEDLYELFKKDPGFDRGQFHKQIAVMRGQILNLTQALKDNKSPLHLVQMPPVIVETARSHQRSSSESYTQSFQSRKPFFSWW
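ADP-Glo luminescence measured ADP generated by PI4K2A enzyme (4 ug/mL before mixing) with 1.2 mM PI substrate (pre-mix) and 300 microM ATP (pre-mix). Tris pH7.5 buffer with MgCl2, Triton X-100; 1 h reaction at ambient temperature.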
RGS4 inhibitor: inhibitors of human regulator of G protein signaling 4; Transcreener GDP fluorescence polarization, RGS4-accelerated GTP hydrolysis; Potency, µM (titrated, usually from 114 µM), hits mostly inhibitors; hit rate 0.039% among 390,000; active = well fitted inhibition curve with a large enough effect; inconclusive = small, poorly fitted or top-dose-only effect; inactive = no such curve, though single readings can be large or run the other way; note: nearly all actives have a fitted effect of over 75% in size
Target sequence (P49798 whole entry, looked up): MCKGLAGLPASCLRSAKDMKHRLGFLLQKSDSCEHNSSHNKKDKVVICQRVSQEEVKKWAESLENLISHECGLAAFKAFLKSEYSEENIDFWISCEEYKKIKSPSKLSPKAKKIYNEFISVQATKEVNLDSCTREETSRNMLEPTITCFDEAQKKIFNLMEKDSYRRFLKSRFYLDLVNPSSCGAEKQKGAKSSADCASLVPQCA
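MLSMR compounds (23 nl, pin-transferred) preincubated 10 min at room temperature with a 500nM (2x) first reagent, then RGS4 at 900nM (2x) plus Transcreener GDP mix added; fluorescence polarization (620/688 nm) read before and after 90 min at 30 °C.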
LDHA inh: inhibitors of human lactate dehydrogenase A | purified LDHA, NADH/diaphorase-resazurin fluorescence; hits give low values | activity change, % (values are at about 110 or 230 µM) | hit rate 0.15% among 480,000 | P00338; in the data active = activity change below about -30%; inconclusive = mostly about -25% to -30%
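Remaining NADH was detected by diaphorase (0.133 mg/mL) converting 37 µM resazurin to fluorescent resorufin, read at 0 and 20 minutes. The preceding 5-minute room-temperature reaction used 2 nM LDHA, 0.2 mM sodium pyruvate and 0.06 mM NADH at pH 7.4.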
D3 antag: D3 dopamine receptor (human) antagonism; P35462; D3R cells, DiscoveRx beta-arrestin luminescence, antagonist mode; hits give low values; max response, negative = inhibition, %; hit rate 2.5% among 360,000; AID 652054; in the data active = max response below about -50%; inconclusive = no clear call, values can overlap the other calls
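Cells plated overnight at 1500 cells/well, then exposed to library compounds with dopamine controls for 90 minutes at 37 degrees C. DiscoveRx reagent added for 30–60 minutes at room temperature; luminescence read, quantitative HTS format.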
Akt phos inh: inhibitors of Akt phosphorylation. Neuro2A IGF-stimulated pAkt S473 HTRF, 20 min; hits give low values. activity change, % for hits at 50 µM. hit rate 0.32% among 360,000. AID 651550; in the data active = activity change below about -80%; inconclusive = mostly about -51% to -80%
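Neuro2A cells in DMEM with 0.5% FBS, overnight at 37 deg C, given compound at single 50 µM final, then IGF (6 nM final) for 20 min at 37 deg C. Lysed; phospho-Akt Ser473 by HTRF after 24 h, 665/615 ratio.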
Hits are given with their value; . = inactive; ? = inconclusive; / = no result shown; ! = not confirmed by another sample; [ ] = dose if it differs, or a comment. Sampled rows, rich in hits. Any-hit rate of the full collection: about 2.8%.

SMILES	D3 ag	PI4K2A block	RGS4 inhibitor	LDHA inh	D3 antag	Akt phos inh
CN(C)CCN(Cc1ccccc1)C(=O)c1[nH]c(C(F)(F)F)nc1-c1ccccc1	38.6	.	/	.	.	.
N#CCCCCn1c(-c2cncs2)nc2ccccc21	.	.	.	.	-56	.
c1ccc(SCCOCCN2CCOCC2)cc1	.	.	.	.	.	.
COc1ccccc1/C=C\C=N\n1c(-c2ccc(Cl)cc2)n[nH]c1=S	.	.	?	.	-51	.
Cc1cc(C)n(-c2ncnc3sc(C)c(-c4ccc(Cl)cc4)c23)n1	/	/	/	.	/	/
O=C(NCC1COc2ccccc2O1)c1cccc(S(=O)(=O)N2CCOCC2)c1 (configuration not stated)	.	.	.	.	-61.4	.
Cc1cn([C@H]2C[C@H](O)[C@@H](/C=C/C(=O)NCCc3cccnc3)O2)c(=O)[nH]c1=O	58.9	.	/	.	.	.
C(=C\c1ccccc1)/CN1CCN(C(c2cccc3ccccc23)c2nnnn2-c2ccc3c(c2)OCCO3)CC1 (configuration not stated)	.	.	/	.	-73	.
Cc1ccc(OCCNc2ccc(C(F)(F)F)cc2[N+](=O)[O-])cc1	.	.	.	.	.	.
Brc1ccc(CN2CCSCC2)cc1	.	.	.	-30	.	.
O=C(Nc1cccc(C(F)(F)F)c1)c1cc(-c2ccco2)on1	.	.	.	.	.	.
Cc1cc(C)c2c(CN3CCCCC3)cc(=O)oc2c1	.	.	.	.	.	.
CCN1CCN(Cc2ccc(NC(=O)c3ccc(C)c(NC(=O)C(=O)c4c[nH]c5ccccc45)c3)cc2C(F)(F)F)CC1	.	.	?	.	-72!	.
Cc1ccc(/C=C/C(=O)NC2CCCC2)c(C)c1	/	/	/	.	/	/
CCCN1CCN(C(=O)Nc2ccc(OCC)cc2)CC1	.	.	.[11.4 µM]	.	.	.
C=CCNC(=O)/C(C#N)=C/c1c(N2CCN(c3cccc(Cl)c3)CC2)nc2c(C)cccn2c1=O	.	.	.	.	-59	.
COc1ccc(C(CNC(=O)C(C)(C)Oc2ccc(Cl)cc2)N2CCCCC2)cc1 (configuration not stated)	.	.	.	.	-83	.
CCCC1=C(C(=O)OCC)C(c2cccc3ccccc23)C(C#N)=C(N)O1 (configuration not stated)	/	/	/	.	/	/
O=C(O)Cn1c(O)c(C=Nc2ccccc2)sc1=S	.	.	.	.	-62.7!	-106.8%!
C/C(=N\NC(=O)c1cccc2ccccc12)c1ccccn1	.	.	.	.	-93	.
O=C(O)c1ccccc1S(=O)(=O)Cc1ccccc1	.	.	.	.	.	.
CCC(CC)=NNc1ccc(S(N)(=O)=O)cc1[N+](=O)[O-]	.	.	.	.	.	.
CN(CCOc1ccccc1)CC(O)COc1ccccc1 (configuration not stated)	.	.	.	.	-74	.
Cc1ccc(-c2c3c(=O)n(C)c(=O)n(C)c3cn2N2CCOCC2)cc1	.	.	.	.	-51	.
CN(C)S(=O)(=O)c1ccc(-c2csc(N/N=C/c3ccc(O)cc3)n2)cc1	34.8	.	.	.	.	.
SMILES	D3 ag	PI4K2A block	RGS4 inhibitor	LDHA inh	D3 antag	Akt phos inh
Cc1ccc(C)c(C(=O)N2CC=C(c3c[nH]c4ccccc34)CC2)c1	/	/	/	.	/	/
CCN(CC)CCCOc1ccc(C)cc1Br	.	.	.	.	-75	.
CCOC(=O)C1=CN(Cc2cccc(F)c2)S(=O)(=O)N(CC)C1c1ccc(C(F)(F)F)cc1 (configuration not stated)	.	.	.	.	-55	.
Cc1ccc(C)c(N2CCN(C(=O)C3CCCN(S(=O)(=O)c4c(C)[nH]c(=O)[nH]c4=O)C3)CC2)c1 (configuration not stated)	.	.	.	.	.	.
CCN1C(=O)[C@H]2[C@H]3CN=C(SCc4ccc(Cl)cc4)N3[C@@](Cc3ccccc3)(C(=O)OC)[C@H]2C1=O	.	.	.	.	-63	.
C[C@@H](NC(=O)c1nc[nH]c1C(=O)NCC(=O)OCc1ccccc1)c1ccccc1	47.2	.	.	.	.	.
COc1ccc(Cl)cc1NC(=O)Cn1c(SCc2cccc(C)c2)nc2ccncc21	/	/	/	.	/	/
CC(C)c1nnc(NC(=O)c2cc(=O)c3cc(Cl)cc(Cl)c3o2)s1	/	/	/	-34.7	/	/
CN(CCOc1ccc(Br)cc1)CC(O)COc1ccc(C#N)cc1 (configuration not stated)	.	.	.	.	.	.
CCc1ccc(-n2c(=S)sc3c(=O)[nH]c(SCC(=O)NC4CCCCC4)nc32)cc1	.	.	/	.	-50.6	.
Cc1cccc(NC(=S)NC2CC3CCCC(C2)N3Cc2cccs2)c1 (configuration not stated)	.	.	.	.	-87	.
COCCn1cnc2c1c(=O)n(CC(=O)Nc1ccc3c(c1)OCO3)c(=O)n2Cc1ccccc1	/	/	/	.	/	/
Cn1cnc2c1c(=O)n(CCCn1nnc(-c3ccccc3)n1)c(=O)n2C	/	/	/	.	/	/
C=CCn1c(C)cc(C(=O)COc2ccc3ccc(=O)oc3c2)c1C	/	/	/	.	/	/
O=C(NC1CCCCC1)c1ccc(S(=O)(=O)N2CCCCC2)cc1	.	.	.	.	.	.
CCOc1ccc(S(=O)(=O)Nc2cccc(C(=O)NCC(c3ccccc3)N(C)C)c2)cc1 (configuration not stated)	.	.	.	.	-68	.
COCCCNCCCOc1ccc(C)cc1Br	.	.	.	.	-73	.
OCCN1CCN(CCSc2ccccc2)CC1	.	.	.	.	-60.6	.
Cc1ccc(C(=O)Nc2ccc(S(=O)(=O)O)c3cc(S(=O)(=O)O)cc(S(=O)(=O)O)c23)cc1NC(=O)c1cccc(NC(=O)Nc2cccc(C(=O)Nc3cc(C(=O)Nc4ccc(S(=O)(=O)O)c5cc(S(=O)(=O)O)cc(S(=O)(=O)O)c45)ccc3C)c2)c1	.	?	?	-93.6	/	/
CC1=CC(=O)C=C(C)C1=NOS(=O)(=O)c1ccccc1	.	.	.[11.4 µM]	.	-56.1	.

Screening results as filed in PubChem.
